In PubChem BioAssay AID618 (Sanford-Burnham Center for Chemical Genomics, 2007):
About 540 (0.62%) of roughly 87,000 compounds were called active. How the calls were made is not given here. Shown is part of a subset that was picked to be rich in actives. Measured potencies and affinities stand elsewhere.

Experiment: MT1-MMP gene expression reporter suppression – cell-based, luciferase reporter, luminescence (AID 618);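 further: actives suppress MT1-MMP promoter-driven transcription so potencies describe inhibitors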
Conditions: MT1-MMP promoter luciferase reporter cells
In the case of `COc1ccc(CNC(=O)CCCCCn2c(SCC#N)nc3cc4c(cc3c2=O)OCO4)cc1`, the outcome is reported as “inactive”. For `CN(C)c1cccc(C(=O)n2cc(C(=O)c3cc(F)ccc3O)cn2)c1`, the outcome was “inactive”. For `COc1ccc(C2NC3=C(CCC3)C3(C#N)C(OC)(OC)N=C(N)C23C#N)cc1` (configuration not stated), the outcome was “inactive”. For `Nc1ccc(O)c(-c2nc3ccccc3s2)c1`, the outcome was “inactive”. In the case of `COc1ccccc1N(CC(=O)NC1CCCC1)C(=O)CCC(=O)Nc1cc(C)on1`, the outcome is reported as “inactive”. With `Cc1ccc(CNCc2cc3c(C(C)(C)C)nn(-c4ccccc4)c3[nH]c2=O)cc1` the outcome was “inactive”. In the case of `COc1ccc(S(=O)(=O)Nc2cc(Cl)ccc2OC)cc1`, the outcome is reported as “active”. In the case of `CCn1c(=O)c2c(nc3n2CC(C)CN3CCc2ccccc2)n(C)c1=O` (configuration not stated), the outcome is reported as “inactive”. With `COc1cc(-c2nnc3n2N=C(c2ccccc2)CS3)cc(OC)c1OC` the outcome was “active”. In the case of `Cc1onc(-c2ccccc2)c1C(=O)Nc1ccccc1N1CCOCC1`, the outcome is reported as “inactive”. In the case of `CCOC(=O)c1ccc(N=CC2=C(O)CC(c3ccco3)CC2=O)cc1` (configuration not stated), the outcome is reported as “inactive”. For `COc1cccc(CNc2ccc(F)c(Cl)c2)c1OC`, the outcome was “inactive”. With `CCOC(=O)c1cnc(-c2cccc(OC)c2)[nH]c1=O` the outcome was “inactive”. For `CCOC(=O)c1ccc(CC(=O)c2oc3cc(O)ccc3c2C)o1`, the outcome was “inactive”. With `COc1cccc(N2CCN(c3ncnc4c3[nH]c3ccc(F)cc34)CC2C)c1` (configuration not stated) the outcome was “active”. In the case of `Cn1ncc(N=Cc2ccc([N+](=O)[O-])cc2)c1C(=O)N1CCOCC1`, the outcome is reported as “inactive”. With `O=C(c1ccco1)N1CCN=C1SCc1ccc(F)cc1` the outcome was “inactive”. For `COc1cc(-c2nc(-c3ccccn3)no2)cc(OC)c1OC`, the outcome was “inactive”. For `CCCOCCOC(=O)c1[nH]c2c(c1C)C(=O)CC(c1cc(OC)ccc1OC)C2` (configuration not stated), the outcome was “inactive”. With `COc1cccc(-c2cn3nc4c(nc3n2)CCCC4)c1` the outcome was “active”. In the case of `COc1ccccc1C(=O)N1CCN(c2cccc(Cl)c2)CC1`, the outcome is reported as “inactive”. In the case of `COc1ccc(CCNC(=O)CSc2nnc(-c3ccc(F)cc3)o2)cc1OC`, the outcome is reported as “inactive”. In the case of `CN(C)C(=O)N1CCC(C(=O)NCc2ccc(F)cc2Cl)CC1`, the outcome is reported as “inactive”. For `COc1ccc(C(=O)N2CCN(C(=O)c3cc(OC)c(OC)c(OC)c3)CC2)cc1`, the outcome was “inactive”. With `CCn1nc(C(=O)NC2=NCCS2)c2ccccc2c1=O` the outcome was “inactive”. For `CC(=O)N(CCc1ccccc1C)Cc1cc2cc3c(cc2[nH]c1=O)OCO3`, the outcome was “inactive”. With `O=C1CC(=C2c3ccccc3-c3ccccc32)C(=O)N1CCN1CCN(c2ccccc2)CC1` the outcome was “inactive”. With `O=C(NCCN1CCOCC1)c1ccc2ccccc2n1` the outcome was “inactive”. In the case of `CC1=C(C#N)C(c2cccnc2)C2=C(CC(c3ccc(Cl)cc3)CC2=O)N1` (configuration not stated), the outcome is reported as “inactive”. For `Cc1nnc(NC2=NCCCCC2)o1`, the outcome was “inactive”. With `COc1cccc(C(=O)Cn2c(=N)n(C)c3ccccc32)c1` the outcome was “active”. For `O=C(c1ccc(CS(=O)(=O)c2ccccc2)o1)N1CCOCC1`, the outcome was “inactive”. In the case of `CCOC(=O)COc1nc(Nc2ccccc2C)nc(N(C)C)n1`, the outcome is reported as “inactive”. For `CCOc1ccc(-c2nnc(NC3=NCCCCC3)o2)cc1`, the outcome was “inactive”. In the case of `NC(=O)CSc1nnnn1-c1ccc2c(c1)OCCO2`, the outcome is reported as “inactive”. In the case of `Cc1ccc(-c2nc(=S)c3c(n2CC2CCCO2)CC(C)(C)OC3)cc1` (configuration not stated), the outcome is reported as “inactive”. With `Nc1nc(Nc2cccc(F)c2)nc2ccccc12` the outcome was “inactive”. In the case of `CCOCCn1c(CN2CCN(CC)CC2)nc2c1c(=O)n(C)c(=O)n2C`, the outcome is reported as “inactive”. In the case of `O=C(O)c1cccc(COc2ccc(CO)cc2Cl)c1`, the outcome is reported as “active”. For `O=c1cc(CSc2nnnn2-c2ccccc2)nc2nc[nH]n12`, the outcome was “inactive”. In the case of `Cc1ccc(C(=O)NCCCNCCCNC(=O)c2ccc(C)nc2)cn1`, the outcome is reported as “inactive”. With `COc1ccc(-c2cn3ccc4ccccc4c3n2)cc1` the outcome was “inactive”. With `FC(F)(F)c1cc(-c2ccco2)nc(-n2nnc3ccccc32)n1` the outcome was “inactive”. With `Cc1cc(=O)n2nc(N3CCC(C(=O)NCc4cccnc4)CC3)sc2n1` the outcome was “inactive”. For `CCCCCCc1ccc(OCC(=O)O)cc1OCC(=O)O`, the outcome was “inactive”. In the case of `O=C1c2ccccc2-c2nccnc21`, the outcome is reported as “inactive”. For `CC(C)(C)n1nnnc1CN(Cc1ccco1)Cc1cc2cc3c(cc2[nH]c1=O)OCO3`, the outcome was “inactive”. In the case of `COCCn1c(C)cc(C(=O)COc2nc3ccccc3nc2C)c1C`, the outcome is reported as “inactive”. With `CCN(CC)C(=O)C1CCCN(Cc2cccc(F)c2)C1` (configuration not stated) the outcome was “inactive”. In the case of `COc1ccc(-n2c(Cc3cccn3C)nnc2SCC(=O)Nc2cccc(F)c2)cc1`, the outcome is reported as “inactive”. With `Cc1cc(/C=N/n2cnnc2)c(C)n1-c1ccc(OCc2ccccc2F)cc1` the outcome was “inactive”. In the case of `O=C(Nc1cccc(-c2cnc3ccccc3n2)c1)c1ccco1`, the outcome is reported as “inactive”. For `CCC1CCCCN1C(=O)CSc1nnc(-c2ccc3c(c2)OCCO3)o1` (configuration not stated), the outcome was “inactive”. For `Cn1c(=O)c2c(nc(NCCc3ccccc3)n2Cc2ccc(F)cc2)n(C)c1=O`, the outcome was “inactive”. For `N#Cc1c(/N=C/c2cccs2)sc2c1CCCCC2`, the outcome was “active”. In the case of `CCN(CCNC(=O)CC1Oc2ccccc2NC1=O)c1ccccc1` (configuration not stated), the outcome is reported as “inactive”. With `Cc1c(C(=O)OCC2CCCO2)[nH]c2c1C(=O)CC(c1ccc(N(C)C)cc1)C2` (configuration not stated) the outcome was “inactive”. For `Cn1c(=O)c2c(nc(CN3CCN(c4ccccc4)CC3)n2CCCc2ccccc2)n(C)c1=O`, the outcome was “inactive”. For `COc1cccc(-c2nc3ccccc3s2)c1`, the outcome was “inactive”. In the case of `Cc1sc2nc(CSc3nnc(Cc4cccs4)n3C3CCCCC3)[nH]c(=O)c2c1C`, the outcome is reported as “inactive”. For `O=C1CCC(C(=O)OCc2c(Cl)cccc2Cl)N1` (configuration not stated), the outcome was “inactive”. For `O=C(NCc1cccnc1)C1CCN(S(=O)(=O)N2CCC3(CC2)OCCO3)CC1`, the outcome was “inactive”. With `CSc1ccc2c(c1)N(CCC1CCCCN1C)c1ccccc1S2` (configuration not stated) the outcome was “active”. With `COC(=O)CSc1nc(-c2ccc(F)cc2)cc(C(F)(F)F)n1` the outcome was “inactive”. With `CCOC(=O)c1c(COC(=O)c2ccco2)nc2ccccc2[n+]1[O-]` the outcome was “inactive”. In the case of `CCOC(=O)C(C)Oc1cccc2c(=O)n(CC(=O)N3CCc4ccccc43)ccc12` (configuration not stated), the outcome is reported as “inactive”. With `N#Cc1nc(-c2ccc(OCc3ccc(Cl)cc3)cc2)oc1N1CCC(C(N)=O)CC1` the outcome was “inactive”. With `Cc1noc(C)c1CSc1nc2[nH]ncc2c(=O)n1-c1ccccc1` the outcome was “active”. For `CCOc1ccc(NC(=O)CCN2CCN(c3ccccc3F)CC2)cc1`, the outcome was “inactive”. In the case of `COc1ccc(-c2nc(-c3cccc(C)c3)no2)cc1OC`, the outcome is reported as “inactive”. For `COc1ccc(CNc2nc3ccccc3n2CCN2CCOCC2)cc1`, the outcome was “inactive”. With `CC(C)(C)Nc1nc(NCc2cccnc2)nc(N2CCOCC2)n1` the outcome was “inactive”. With `Cc1cc(C)n(CC(O)Cn2ccc3ccccc32)n1` (configuration not stated) the outcome was “inactive”. With `Cc1cc2ncn(CC(O)COC3CCCCC3)c2cc1C` (configuration not stated) the outcome was “inactive”. In the case of `COc1ccc(-c2nc3ccccc3c(=O)n2CCN2CCOCC2)cc1`, the outcome is reported as “inactive”. In the case of `CCOC(=O)c1cc(C(=O)OCC)cc(-n2cc(O)c(C(=O)OCC)n2)c1`, the outcome is reported as “inactive”. For `COc1ccc(Cn2nnnc2C(c2ccc(N(C)C)cc2)N2CCC(C)CC2)cc1` (configuration not stated), the outcome was “inactive”. With `COc1ccc(OCc2cccc(C(=O)Nc3cc(C)on3)c2)cc1` the outcome was “inactive”. For `Cc1nc2c(ccc3nc(NC(=O)c4ccc(S(=O)(=O)N(C)C)cc4)sc32)s1`, the outcome was “inactive”. In the case of `CCCc1cc(C(=O)Nc2cc(OC)c(Cl)cc2OC)no1`, the outcome is reported as “inactive”. For `CCOC(=O)c1c(C)[nH]c(C(=O)OCC(=O)N2CCc3ccccc32)c1C`, the outcome was “inactive”. In the case of `CCCCCOC(=O)CSc1n[nH]c(=O)[nH]c1=O`, the outcome is reported as “inactive”. With `COCCOC(=O)c1[nH]c2c(c1C)C(=O)CC(c1ccc(N(C)C)cc1)C2` (configuration not stated) the outcome was “inactive”. In the case of `Cc1cc(NC(=O)COC(=O)[C@H](Cc2c[nH]c3ccccc23)NC(=O)c2ccc(F)cc2)no1`, the outcome is reported as “inactive”. For `CC(=O)Nc1cc(-c2ccc(Cl)cc2)nn1-c1ccccc1`, the outcome was “inactive”. For `CCOc1cc(/C=N/N=C(/N)c2nonc2N)cc(Br)c1OCc1ccc(Cl)cc1`, the outcome was “inactive”. For `COCCOC(=O)c1[nH]c2c(c1C)C(=O)CC(c1cc(OC)ccc1OC)C2` (configuration not stated), the outcome was “inactive”. For `CCSc1nnc(-c2ccc(S(=O)(=O)N3CCOCC3)cc2)n1CC1CCCO1` (configuration not stated), the outcome was “inactive”. In the case of `Cc1onc(-c2c(F)cccc2Cl)c1C(=O)NCCCN1CCOCC1`, the outcome is reported as “inactive”. In the case of `C=CCN1CC(c2nc3ccccc3n2Cc2cccc3ccccc23)CC1=O` (configuration not stated), the outcome is reported as “inactive”. With `CCC(=O)NCC(c1cccs1)N1CCOCC1` (configuration not stated) the outcome was “inactive”. For `Cc1ccc(NC(=O)NC(=O)N(c2ccccc2)S(C)(=O)=O)cc1`, the outcome was “inactive”. For `CCOc1ccc(-c2cc(CCCC(=O)Nc3cccc(OC)c3)no2)cc1`, the outcome was “inactive”. In the case of `O=C(CCCO)c1ccc2c(c1)OCCO2`, the outcome is reported as “inactive”. With `CCC/C(O)=C1\C(=O)CC(C)(C)CC1=Nc1ccccc1OC` the outcome was “inactive”. For `CCc1nnc(NC(=O)c2cc3c(s2)CCCCC3)s1`, the outcome was “inactive”. With `CCOC(=O)CNC(=O)c1cn(CC(C)C)c(=O)c2cc(OC)c(OC)cc12` the outcome was “inactive”. For `CCOC(=O)C(C)Oc1cccc2c(=O)n(CC(=O)NCc3ccco3)ccc12` (configuration not stated), the outcome was “active”. With `Cc1cccnc1NC(=O)C1CCN(S(=O)(=O)c2cccs2)CC1` the outcome was “inactive”. With `CCCC1(C(=O)OC)NC(c2cc(OC)c(OC)c(OC)c2)C2C(=O)N(CC)C(=O)C21` (configuration not stated) the outcome was “inactive”. In the case of `Cc1ccc(-c2nc(N/N=C/c3cccnc3)c3ccccc3n2)cc1`, the outcome is reported as “inactive”. In the case of `Cc1cc(C(=O)CSc2nnnn2-c2ccccc2)c(C)n1CC1CCCO1` (configuration not stated), the outcome is reported as “inactive”. In the case of `Cn1c(-c2ccc(N)cc2)nc2ccccc21`, the outcome is reported as “inactive”. For `Cc1ccc(C(=O)Nc2cccc(C(=O)N3CCN(C)CC3)c2)cc1`, the outcome was “inactive”. For `Cc1nc2sc(C(c3cccs3)N3CCN(c4ccccc4)CC3)c(O)n2n1` (configuration not stated), the outcome was “inactive”. For `COc1cc(OC)cc(-c2cc3nc(C)c(CCC(=O)NC(C)CCc4ccco4)c(C)n3n2)c1` (configuration not stated), the outcome was “inactive”. With `CC1=CC(C)(C)N(S(=O)(=O)c2ccc(C)cc2)c2cc(C)ccc21` the outcome was “active”. For `O=C(O)CSCC(=O)Nc1ccccc1`, the outcome was “inactive”. For `Fc1cccc(-c2cc3nc4c(c(N5CCN(c6cnccn6)CC5)n3n2)CCCC4)c1`, the outcome was “inactive”. With `c1nc(N2CCOCC2)c2[nH]cnc2n1` the outcome was “inactive”. For `COc1ccc(-c2nsc3c(N4CCN(C(=O)c5ccco5)CC4)ncnc23)cc1`, the outcome was “inactive”. With `O=c1c(Cl)c(NCCCO)cnn1-c1nc2ccccc2[nH]1` the outcome was “inactive”. In the case of `O=C(NC(NC1CCS(=O)(=O)C1)C(=O)c1ccccc1)c1ccc(Cl)cc1` (configuration not stated), the outcome is reported as “inactive”. In the case of `COc1ccccc1N1CCN(c2ncnc3c2oc2ccccc23)CC1`, the outcome is reported as “inactive”. For `O=C(Nc1cnc2ccccc2c1)c1cccnc1`, the outcome was “inactive”. With `O=C(OCc1nnc(-c2ccc(Cl)cc2)o1)c1ccc(=O)n(Cc2ccccc2)n1` the outcome was “inactive”. For `Cc1cc(NCCCn2ccnc2)n2nc(C)c(-c3ccccc3)c2n1`, the outcome was “inactive”. With `COc1ccc(Cl)cc1NS(=O)(=O)c1ccc(S(=O)(=O)N2CCCC2)cc1` the outcome was “inactive”. With `O=C1CCCCCN1C(=O)c1ccc(C(=O)N2CCCCCC2=O)cc1` the outcome was “inactive”. With `COc1ccc(C(=O)Nc2c(F)c(F)c(F)c(F)c2F)c(OC)c1` the outcome was “inactive”. In the case of `O=C(COc1ccc(CO)cc1)Nc1ccc(F)cc1`, the outcome is reported as “inactive”. For `c1c2c(cc3sc(N4CCOCC4)nc13)OCCO2`, the outcome was “active”.
